# aSyn UTR act – Activators via SNCA 5'UTR binding, MLPCN; activity score, % (tested at 7.5 µM), hits read low; hit rate 7.1% among 300,000; alpha-synuclein 5'UTR reporter, activators screen; in the data active = activity score below about -60%
# A number is an active result; i = inactive. Only a sample is shown.
SMILES,aSyn UTR act
COc1ccc(NC(=O)c2noc3c2CCCCC3)cc1,-100
FC(F)(F)c1cccc(-c2nc(-c3ccncc3)no2)c1,-191.0
O=C(CCCCN1CCCCC1)c1ccc2c(c1)Cc1ccccc1-2,-64.6
O=C(Nc1nc2c(s1)CCc1ccccc1-2)c1ccco1,-140
CCc1ccc(CN(C(=O)c2cc3ccccc3oc2=O)C2CCS(=O)(=O)C2)cc1 (stereo not drawn),-144
O=[N+]([O-])c1cc(S(=O)(=O)NCCN2CCOCC2)ccc1Sc1nnnn1-c1ccccc1,-96
COC(=O)c1c(C)[nH]c(/C=N/Nc2ccccc2)c1C,-70.5
Clc1ccc(/C=C/c2nc3ccccc3[nH]2)c(Cl)c1,i
CC(C)(C)C(=O)Nc1nc2c(s1)CN(Cc1ccccc1)CC2,-92
COc1ccc(/C=N/NC(=O)c2cccnc2)cc1COc1ccc([N+](=O)[O-])cc1,-75
Cc1ccc2c(c1)=C(c1sc(N(C)c3ccc(O)cc3)nc1O)C(=O)N=2,-68.4
Clc1ccc(-c2nc(-c3ccncc3)no2)c(Cl)c1,-104
COc1cccc(C(=O)Nc2nc3ccccc3[nH]2)c1,i
COC(=O)c1ccc(N/C=C\C(=O)c2ccc3c(c2)OCO3)cc1,-133.3
O=C(O)c1ccc(N/N=C/c2ccc(OC(=O)c3ccccc3Cl)cc2)cc1,i
CCCc1n[nH]c2c1/C(=N/O)CC(c1ccccc1)C2 (stereo not drawn),i
O=C(Nc1ccccc1F)Nc1ccccc1Br,-106
N/C(=N\OC(=O)Cc1ccccc1)c1ccccc1Cl,-143
COc1ccc(/C=N/NC(=O)c2[nH]c3ccc(Br)cc3c2-c2ccccc2)cc1,i
CCOC(=O)c1ccc(NC(=O)c2ccccc2[N+](=O)[O-])cc1,-76
CC(=O)c1ccc(Oc2ccc(C(C)=O)cc2)cc1,-95.8
O=C(Nc1ccc(F)cc1F)c1cc(-c2ccc3c(c2)OCO3)on1,-110.5
COC(=O)C1CCCCN1C(=O)c1ccc2oc(Cc3ccccc3)nc2c1 (stereo not drawn),-87.9
Cc1ccc2nc(NC(=O)COC(=O)c3ccccn3)sc2c1,-109
CCSc1nnc(NC(=O)Nc2cccc(C)c2)s1,-143
SMILES,aSyn UTR act
COc1ccc(O)c(C(=O)c2cnn(-c3ccc(Cl)cc3)c2)c1,-75
CCOC(=O)C1CCN(C(=O)/C=C/c2ccccc2)CC1,-139
O=c1nc(/C=C/c2ccc(-c3ccc(F)cc3)o2)cc(C(F)(F)F)[nH]1,-62.5
CC1CCN(C(=O)CSc2nc3ccccc3s2)CC1,-154
NC(N)=N/N=C/c1ccc(OCc2ccccc2)cc1,-70
COc1cc2c(cc1OC)C(C)N(C(=O)c1cc(C)on1)CC2 (stereo not drawn),i
COC(=O)c1sc(NC(=S)NC(=O)c2ccccc2C)nc1C,-93
COc1ccc(C(=O)Cc2cc3cccc(OC)c3oc2=O)cc1,-78.9
C/C(=N\NC(=O)c1ccc(F)cc1)c1ccccn1,-93
CC(=O)Oc1ccc([C@@H]2COc3c(ccc4c3C=CC(C)(C)O4)C2)c(OC(C)=O)c1,-152
CC/C(=N\Nc1ccccc1[N+](=O)[O-])c1ccc(O)cc1,-90
CCc1ccc2[nH]c(C(=O)Nc3ccc(C)c(F)c3)cc2c1,-109
COCCn1c(C)cc(C(=O)CSc2nnc(C)s2)c1C,i
CSc1ccccc1OCc1cc(C(=O)N2CCSCC2)no1,-113.2
O=C1C=CCC(/C=C/c2ccccc2)O1 (stereo not drawn),-104
CSC1=NC(C)(C)C=C(/C=C/c2ccc(Cl)cc2)N1,-96
COCCn1c(C)cc(C(=O)COC(=O)c2ccc([N+](=O)[O-])o2)c1C,-90
c1ccc2oc(NC3=NCN(C4CCCCC4)CN3)nc2c1,-174
O=[N+]([O-])c1cc(O)c2ncccc2c1,i
Cc1cnc(NC(=O)c2ccco2)s1,-94
CN1C(=O)/C(=C2\SC(=S)N(CCCCCC(=O)O)C2=O)c2ccccc21,-67
CCOC(=O)C1CCCN(C(=O)c2ccc3oc(CCc4ccccc4)nc3c2)C1 (stereo not drawn),-72.2
Oc1ccc(Br)cc1-c1ccn[nH]1,-69
Cc1ccc(C(=O)Nc2ncc(C)s2)o1,-119
CNc1ccc(/C=C(\C#N)c2ccccn2)cc1[N+](=O)[O-],-156.9
SMILES,aSyn UTR act
CCN(CC)c1cc(C)c2cc(NC(=O)c3cccs3)ccc2n1,-65
Cc1ccc2nc(N/C(=N/S(=O)(=O)c3ccc(F)cc3)c3ccccc3)sc2c1,-107
Cc1ccc(Nc2nc(-c3ccccc3)c(CC(=O)O)s2)cc1,-154.8
Cc1ccccc1Nc1ncnc2c1cnn2-c1ccccc1,-112
CCOC(=O)c1ccccc1NC1c2ccccc2C(=O)N1c1ccc(C)cn1 (stereo not drawn),-85
Oc1c(N=NC(=S)Nc2ccccc2F)c2ccccc2n1Cc1ccccc1Cl,i
Nc1cc(-c2ccc(Br)cc2)[nH]n1,-90
O=c1cc(NS(=O)(=O)c2ccccc2)nc(SCc2ccccc2Cl)[nH]1,i
O=C(CCSc1nc2ccccc2s1)N/N=C/c1c(O)ccc2ccccc12,i
Nc1cc(Cl)nc(N/N=C/c2ccccc2[N+](=O)[O-])n1,-188
O=C(/C=C/c1ccccc1Cl)Nc1ccc(Cl)cn1,-118
Cc1ccccc1CS(=O)(=O)c1ncc(Cl)c(C(=O)Nc2ccc(F)cc2)n1,i
O=C(Nc1ccccc1)c1ccc2snnc2c1,-79
CC1CCCN(c2ncnc3c2cnn3-c2ccc(Cl)cc2)C1 (stereo not drawn),i
COc1ccc(N=C2S/C(=C\c3ccc(N4CCOCC4)o3)C(=O)N2CCc2c[nH]c3ccccc23)cc1,-113
COC(=O)N/N=C\C=C\c1ccc2c(c1)OCO2,-134
O=C1NC(c2ccc(Cl)cc2)Nc2ccccc21 (stereo not drawn),-62.0
CN(C)CCCNc1c2ccccc2nc2ccccc12,i
CC(C)(C)c1ccc(/C=C/C(=O)c2ccc(NC3=NCCCS3)cc2)cc1,-107
C/C(=N\NC(=O)c1ccncc1)c1ccc(NC(=O)c2ccc(Cl)cc2)cc1,-115.9
CCOC(=O)c1ccc(NC(=O)c2ccccc2)cc1,-252
COc1cc(OC)cc(C(=O)NNC(=O)c2ccccn2)c1,i
CCOC(=O)C1(Cc2cccc(OC)c2)CCCN(C(=O)c2cc(C)[nH]n2)C1 (stereo not drawn),-130
O=c1/c(=C/c2ccc([N+](=O)[O-])cc2)sc2n1CCCN=2,-172.9
Cc1ccc2nc(NC(=O)CN3CCOCC3)sc2c1,-107
SMILES,aSyn UTR act
O=c1c2c(nc3cc(-c4ccc(F)cc4)[nH]n13)CCC2,-87
N/C(=N\OC(=O)c1ccc(Cl)c(Cl)c1)c1cccnc1,-138
O=C(N/N=C/c1ccc(Br)s1)c1c[nH]c2ccccc12,-152
CCNC(=O)c1sc(-c2ccccc2)nc1C,-66
CCC(=O)Nc1cnc(NC(=O)c2cccc(F)c2)cc1C,-107
CCCCN(C)S(=O)(=O)c1ccc(C(=O)N(CCN(C)C)c2nc3ccc(C)cc3s2)cc1,-74.4
O=C(/C=C/c1ccc(Br)cc1)c1ccc(NC2=NCCCS2)cc1,-99
Cn1c(CSc2nc3ccccc3s2)nc2ccccc21,-139.6
O=C(NNC(=S)Nc1ccc(Cl)cc1)c1ccccc1,-87
Nc1ccc2c(c1)Cc1cc([N+](=O)[O-])ccc1-2,-79
Cc1ccc(NC(=O)c2cc3ccccc3cc2O)cc1,-179
N#C/C(=C\c1ccc(OCC(N)=O)cc1)c1ccccc1,-154
O=C(O)CC1=C(Nc2ccccc2)C(=O)N(c2ccccc2)C1c1ccc(F)cc1 (stereo not drawn),-83
N/C(=N\O)c1ccc(NC(=O)c2cccs2)cc1,-81
C(=N\Nc1nc2ccccc2[nH]1)/c1cccc2cccnc12,i

# Screening data deposited in PubChem BioAssay by Broad Institute.
